# Compound activity (PubChem)
# In the library only some 7.9% were active in any assay of this set; here they are far more common.
# MARV entry inh = Marburg virus entry inhibition; actives 1.8% (n = 300,000); AID 540276; Marburg virus pseudotyped entry inhibition, cell reporter; Potency, µM (titrated, usually from 37.8 µM), for inactives: at the highest dose activity change, negative = inhibition, actives largely listed as inhibitors; calls by dose curve; tested in HEK293 cells; further: potency means the concentration at half of the fitted maximal effect
# HCV inh = blocks hepatitis C virus; Huh7.5.1 HCVcc-Cre infection, luciferase reporter, 44 h; Potency, µM (top dose mostly 41.8 µM), inactives show at the top dose activity change, negative = inhibition, actives largely listed as inhibitors; actives 3.4% (n = 340,000); AID 651820; active means well fitted inhibition curve with a large enough effect; inconclusive means small, poorly fitted or top-dose-only effect, or another doubt; inactive means no such curve, though single readings can be large or run the other way; further: potency means the concentration at half of the fitted maximal effect
#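 1,000 cells/well; 4 h culture; + compound; + HCVcc-Cre (~0.5 moi); 44 h; luciferase substrate, RT 15 min; read 15 sec.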
# FMDV inh = blocks foot and mouth disease virus; FMDV antiviral cell-based qHTS; Potency, µM (series often up to 57.9 µM), without a hit: at the highest dose activity change, negative = inhibition, most hits filed as inhibitors; actives 1.2% (n = 410,000); AID 1159524; calls by dose curve; tested in HEK293T cells; further: read-out not given here; potency means the concentration at half of the fitted maximal effect; nearly all actives have a fitted effect of over 45% in size
# LASV entry inh = Lassa virus entry inhibition | actives 1.2% (n = 300,000) | Lassa virus pseudotype entry inhibition, cell reporter | Potency, µM (series often up to 37.9 µM), without a hit: at the highest dose activity change, negative = inhibition, hits mostly inhibitors | AID 540256; calls by dose curve; tested in HEK293 cells; further: potency means the concentration at half of the fitted maximal effect; nearly all actives have a fitted effect of over 50% in size
# HCMV inh = inhibitors of human cytomegalovirus; actives 4.5% (n = 410,000); AID 1259415; HFF cells, HCMV-luciferase reporter, 72 h; active compounds read low; activity change, negative = inhibition, % at 57.5 µM; in the data active means activity change below about -60%; inconclusive means no clear call, values can overlap the other calls; inactive means above about -39%
#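 Luciferase read-out from HCMV-luciferase-infected HFFs (MOI 1 PFU/cell) 72 h post infection at 37C; compounds added after 16 h cell attachment; activity normalized between buffer-only basal and Salinomycin (10uM) inhibitor controls.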
# * marks the source's active call; other numbers are inactive results; u = inconclusive; x = no result given; [ ] = remark or other dose. On the % scale 0 is the no-effect control and ±100 the full control effect.
SMILES,MARV entry inh,HCV inh,FMDV inh,LASV entry inh,HCMV inh
COc1ccccc1N1C(=O)N(C(C)=O)C2C1Nc1ccccc1N2C (centres undefined),12µM*,u,x,u,-26
Cn1nc(C(C)(C)C)cc1C(=O)N1CCCCC1c1cc(C(=O)NCc2ccc(F)cc2)no1 (centres undefined),x,x,u,x,-75*
COc1ccc(OC)c(NC(=O)CNC(=O)Cn2cnc3ccccc3c2=O)c1,0.71µM*,u,-4%,-4%,1
COc1ccc(C(C)NC(=O)CCc2ccccc2)cc1 (centres undefined),-1%,23%,13%,-15%,-9
Nc1nc(N)c2cc(Sc3cccc(C(F)(F)F)c3)ccc2n1,x,x,u,x,-70*
COC(=O)[C@@]1(Cc2ccc(OC)cc2)[C@@H]2C(=CC(=O)[C@H]2CC(=O)C(=O)N(C)C)CN1C(=O)c1ccccc1,u,13µM*,25µM*,u,-80*
C=CCc1cc(Cl)ccc1OCCOCCNCCOC,u,u,-18%,-12%,8
O=C(NC1CCCCC1)c1nccnc1-c1ccc(C(F)(F)F)cc1,x,x,x,x,33
CCOC(=O)C1=CN(CCC=C(C)C)C(=O)N(C(C)=O)C1c1ccccc1 (centres undefined),57%[14.2 µM],x,x,x,x
CCOc1cc(C(=O)NCC(c2ccc(N(C)C)cc2)N2CCOCC2)cc(OCC)c1OCC (centres undefined),x,x,-22%,-2%[46.1 µM],-62*
O=C(O)c1cccc2c1C(=O)c1cc([N+](=O)[O-])cc([N+](=O)[O-])c1-2,x,x,-4%,x,74
CCCCOC(=O)c1ccc(NC(=O)Nc2ccc(OC)c(OC)c2)cc1,1%,-19%,-2%,-26%,19
O=C(Nc1ccc(N2CCN(C(=O)c3cccs3)CC2)c(Cl)c1)c1ccco1,u,u,-73%,-26%,15
COc1cccc(NC(=O)C(=O)NCC(c2ccc3c(c2)OCO3)N2CCOCC2)c1 (centres undefined),x,x,30%,20%[46.1 µM],73
CCOC(=O)COc1cccc2c(=O)n(CC(=O)NCc3ccccc3)ccc12,x,-5%,-10%,x,-70*
Cc1ccccc1Cn1nnc(-c2cccc(C(=O)O)c2)n1,5.8µM*,3%,-51%,13µM*,150
Cc1cc(C)c(S(=O)(=O)Nc2cccc(-c3cn4ccccc4n3)c2)c(C)c1,x,x,42%,u,-87*
O=C1OC(CN(Cc2ccccc2)Cc2ccccc2)CN1N=Cc1ccc([N+](=O)[O-])o1 (centres undefined),u,6%,-9%,-13%[46.1 µM],11
O=C(COC(=O)c1c2c(nc3ccccc13)CCCC2)Nc1ccc2c(c1)OCO2,u,5.6µM*,-21%,u,-27
CCCCc1c(Cc2ccccc2)ncn1CCc1ccccc1OC,x,x,u,x,-76*
O=C1c2[nH]nc(-c3ccccc3O)c2C(c2ccccc2F)N1Cc1ccco1 (centres undefined),-1%,u,-21%,5.2µM*,-20
Cc1ccc(S(=O)(=O)N2CCN(C)CC2)c2nsnc12,6%[46.1 µM],16%,1%,-19%[46.1 µM],-38
Cc1cccc(NC(=O)/C=C/c2ccc([N+](=O)[O-])s2)c1,u,11µM*,0%,u,-98*
COc1cccc(-c2csc(N3CCN(C(=O)Nc4ccccc4OC)CC3)n2)c1,-4%,-14%,6%,20%,47
CCCc1cc(C(=O)Nc2cccc(Cl)c2C)no1,-2%[46.1 µM],0%,24%,-24%,-17
SMILES,MARV entry inh,HCV inh,FMDV inh,LASV entry inh,HCMV inh
O=C(N[C@H](c1ccccc1)C1CCCC=C1c1ccccc1)C(F)(F)F (some centres undefined),-24%[14.2 µM],x,x,x,x
CSc1ccc(-c2sc(Nc3ccccc3)n[n+]2-c2ccccc2)cc1,x,-30%,-13%,x,x
Cc1ccc(S(=O)(=O)N2CCC(C(=O)OCC(=O)N(C)Cc3ccccc3)CC2)cc1C,4%[46.1 µM],19%,u,1%,-15
COc1ccc(S(=O)(=O)N2CCCC(C(=O)N3CCN(c4ccccc4)CC3)C2)cc1Cl (centres undefined),-22%,u,35µM*,u,-9
CSc1ccc(CN(C)C(=O)COc2ccc(C(=O)c3ccccc3)cc2)cc1,-24%[46.1 µM],-28%,-9%,u,-28
CCC(C)(C)NC(=O)C1CCC(CNS(=O)(=O)c2ccc3c(c2)CC(C)N3C(C)=O)CC1 (centres undefined),x,x,-20%,1%[46.1 µM],14
N#C/C(=N\Nc1ccc(Cl)cc1)C(=O)c1ccccc1,11µM*,22µM*,u,u,-99*
